Inconclusive results are not listed. Active and inactive are the calls of the source. Calls come from the whole dose curve.
Assay: Confirmation Concentration-Response Assay for Anthrax Lethal Toxin Internalization
Conditions: FRET ratio (460/530 nm); series mostly up to 46.1 µM

Row | Compound | Potency
1 | COc1ccc2c(c1OC)C(=O)OC2c1ccc(O)cc1 (stereo unspecified) | inactive
2 | O=C(Nc1ccc([N+](=O)[O-])cc1Cl)c1cc(Br)ccc1O | 0.794 µM (active)
3 | COc1ccc2c(c1OC)C(=O)OC2CC(=O)c1ccc2c(c1)OCO2 (stereo unspecified) | inactive
4 | COc1cc2c(O)c3c(c(-c4ccc5c(c4)OCO5)c2cc1OC)C(=O)OC3 | 0.0501 µM (active)
5 | Cc1ccc2oc(=O)c3cnn(CC(=O)Nc4ccccc4N4CCN(C)CC4)c3c2c1 | 2 µM (active)
6 | Cc1ccc2c(c1)-c1c(cnn1CC(=O)Nc1ccccc1N1CCN(C)CC1)CO2 | 3.98 µM (active)
7 | COc1cc([C@@H]2c3cc4c(cc3[C@H](O)[C@H]3COC(=O)[C@H]23)OCO4)cc(OC)c1OC | 0.794 µM (active)
8 | Cc1ccc2oc(=O)c3cnn(CC(=O)N4CCN(c5ccccc5)CC4)c3c2c1 | 5.01 µM (active)
9 | O=C(Nc1ccc([N+](=O)[O-])cc1Cl)c1cc(Cl)cc(Cl)c1O | 3.98 µM (active)
10 | COc1cc([C@@H]2c3cc4c(cc3[C@H](OC(C)=O)[C@H]3COC(=O)[C@H]23)OCO4)cc(OC)c1OC | 0.794 µM (active)
11 | O=C(Nc1c(Cl)cc([N+](=O)[O-])cc1Cl)c1cc(Cl)cc(Cl)c1O | 10 µM (active)
12 | O=C(Nc1ccc([N+](=O)[O-])cc1Cl)c1ccccc1O | 6.31 µM (active)
13 | COc1ccc(C2C3=C(COC3=O)Oc3cc4c(cc32)OCO4)cc1OC (stereo unspecified) | inactive
14 | COc1cc2c(OC(C)=O)c3c(c(-c4ccc5c(c4)OCO5)c2cc1OC)C(=O)OC3 | 0.0398 µM (active)
15 | Nc1ccc(NC(=O)c2cc(Cl)ccc2O)c(Cl)c1 | inactive
16 | COc1ccc(Cl)cc1C(=O)Nc1ccc([N+](=O)[O-])cc1Cl | inactive

— PubChem BioAssay AID942 (National Center for Advancing Translational Sciences (NCATS), 2007)
